A number with no mark means an inactive call.

The test system of this assay is Toxoplasma gondii RH 2F1 tachyzoites (intracellular in HFF). Nature of the assay: parasite survival relative to DMSO control; higher = less antiparasitic activity, active = 20 or less. Conditions: 1 µM; 72 h. The method, then:
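Primary single-dose screen of the MMV Pandemic Response Box at 1 uM against T. gondii RH-2F1 (beta-galactosidase) tachyzoites in HFF cells, 72 h at 37 C. Parasite growth read by CPRG absorbance at 570 nm and normalised to DMSO-treated infected controls (% survival); pyrimethamine was the reference drug. The paper calls at least 80% inhibition a hit.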
Take `Fc1cccc(Cl)c1C1CC(c2ccc(Cl)cc2)Nc2nnnn21` (stereo not given): the parasite survival was 79.9%.
In the case of `O=c1cc(OCc2ccccc2)ccn1Cc1ccccc1`, the parasite survival was 37%.
In the case of `COC(=O)Nc1nc2c(C)cccc2[nH]1` it was 36.4%.
In the case of `C[C@@H]1O[C@@H]1P(=O)(O)O` it was 46.3%.
In the case of `CCCCCCCCCN1C[C@@H](O)[C@H](O)[C@@H](O)[C@@H]1CO` it was 56.8%; in that of `N=c1n(CCN2CCCCC2)c2ccccc2n1CC(O)COc1ccc(Cl)cc1Cl` (stereo not given), 10.8% (active).
In the case of `O=C(NO)C1(CS(=O)(=O)c2ccc(Oc3ccc(Cl)cc3)cc2)CCOCC1`, the parasite survival was 66%.
In the case of `O=C(Cc1ccccc1F)Nc1nc2ccccc2[nH]1` it was 38.1%.
For `O=C(NCc1ccc(F)cc1)c1c(O)c2ncccc2[nH]c1=O` the value was 75.5%; for `CC[C@@H](CO)NCCN[C@@H](CC)CO`, 55.4%; for `COc1ccc(CNC(=O)C2CCN([C@H](C)c3cccc4ccccc34)CC2)cc1`, 52%.
In the case of `O=C(CCCC(F)(F)F)N1CCC(c2nc(-c3nccs3)no2)CC1` it was 68%; in that of `Nc1nc(O)c(Br)c(-c2cccc(Cl)c2)n1`, 63.8%; in that of `CC(C)(C)NC(=O)N[C@H](C(=O)N1C[C@H]2[C@@H]([C@H]1C(=O)NC(CC1CCC1)C(=O)C(N)=O)C2(C)C)C(C)(C)C` (stereo not given in full), 48.5%.
With `Cc1ccccc1NC(=O)Nc1cccc([N+](=O)[O-])c1`, the parasite survival was 24.2%.
Regarding `Clc1ccc(COC(Cn2ccnc2)c2ccc(Cl)cc2Cl)c(Cl)c1` (stereo not given), the parasite survival was 21.8%.
For `COc1ccccc1NC(=O)c1ccccc1Sc1ccc([N+](=O)[O-])cc1` the value was 52%; for `CC[C@H]1OC(=O)[C@H](C)[C@@H](O[C@H]2C[C@@](C)(OC)[C@@H](O)[C@H](C)O2)[C@H](C)[C@@H](O[C@@H]2O[C@H](C)C[C@H](N(C)C)[C@H]2O)[C@](C)(O)C[C@@H](C)C(=O)[C@H](C)[C@@H](O)[C@]1(C)O`, 13.9% (active).
In the case of `Cc1cc(C2CCCCC2)n(O)c(=O)c1` it was 15.8% (active).
For `O=C(O)C[C@H]1CC[C@H](c2ccc(-c3ccc(Nc4ccc(C(F)(F)F)nc4)cn3)cc2)CC1` the value was 42.6%; for `CCOCc1nc2c(N)nc3ccccc3c2n1CC(C)(C)O`, 55.5%; for `N[C@H]1CCC[C@H]1C(=O)O`, 78.4%.
`CCc1oc2ccccc2c1C(=O)c1ccc(O)cc1`: the parasite survival is 29.1%.
For `CN(C)CCNC(=O)c1cccc2cccnc12` the value was 62%.
For `Cc1ccc(N2CCC(CCOc3ccc(S(C)(=O)=O)cc3)CC2)nn1` the value was 73.2%.
For `O=S(=O)(Nc1ccc(O)cc1)c1cccc2cccnc12` the value was 64.4%.
In the case of `O=c1[nH]c(=O)n(Cc2cccc(Oc3ccccc3)c2)cc1Nc1ccccc1`, the parasite survival was 60.3%.
As for `CC(C)Nc1ncnc2c1cnn2-c1ccc(Cl)cc1`, the parasite survival is 58.2%.
In the case of `COc1ccccc1CN[C@H]1C2CCN(CC2)[C@H]1C(c1ccccc1)c1ccccc1` it was 37.5%.
`O=C(O)c1ccc(-c2ccc(O[C@H]3O[C@H](CO)[C@@H](O)[C@H](O)[C@@H]3O)cc2)cc1`: the parasite survival is 46.4%.
In the case of `CCOc1noc2cc(OCCC3CCN(c4ccc(C)nn4)CC3)ccc12` it was 45%.
Regarding `CC1=C(/C=C/C(C)=C/C=C/C(C)=C/C(=O)Nc2ccc(O)cc2)C(C)(C)CCC1`, the parasite survival is 35.7%.
For `CCc1cc(Nc2cc(=O)n(CCN3CCN(C(=O)c4ccccc4)CC3)c(=O)[nH]2)ccc1C` the value was 26%.
In the case of `Cc1c(OCC(F)(F)F)ccnc1C[S+]([O-])c1nc2ccccc2[nH]1` (stereo not given) it was 45.7%; in that of `C[C@H]1[C@@H](c2cccc(C(F)(F)F)c2)OC(=O)N1C(=O)NCc1cncc2ccccc12`, 40.6%.
In the case of `O=C1CCC(N2C(=O)c3ccccc3C2=O)C(=O)N1` (stereo not given) it was 58.1%; in that of `CC(C)(C)NC(=O)[C@@H]1C[C@@H]2CCCC[C@@H]2CN1C[C@@H](O)[C@H](Cc1ccccc1)NC(=O)[C@H](CC(N)=O)NC(=O)c1ccc2ccccc2n1`, 39%; in that of `NCc1ccc(S(N)(=O)=O)cc1`, 84.2%.
Take `CC1(C)C[C@H]1C(=O)N/C(=C\CCCCSC[C@@H](N)C(=O)O)C(=O)O`: the parasite survival was 94.5%.
For `O=C(Nc1ccc(Cl)c(C(F)(F)F)c1)C(CCCl)C(=O)Nc1ccc(Cl)c(C(F)(F)F)c1` the value was 15.6% (active).
